Experimental data reported in PubChem BioAssay AID489012 (National Center for Advancing Translational Sciences (NCATS), 2010).
Records with an inconclusive call do not appear. Entries that show only a call come without a potency. Calls of active or inactive are those of the source. The call rests on the fitted dose curve; in most records, active means well fitted activation curve with a large enough effect; inconclusive means small, poorly fitted or top-dose-only effect; inactive means no such curve, though single readings can be large or run the other way.

Target: Relaxin receptor 1 (Homo sapiens) (UniProt Q9HBX9)
Sequence (Q9HBX9 whole entry, looked up): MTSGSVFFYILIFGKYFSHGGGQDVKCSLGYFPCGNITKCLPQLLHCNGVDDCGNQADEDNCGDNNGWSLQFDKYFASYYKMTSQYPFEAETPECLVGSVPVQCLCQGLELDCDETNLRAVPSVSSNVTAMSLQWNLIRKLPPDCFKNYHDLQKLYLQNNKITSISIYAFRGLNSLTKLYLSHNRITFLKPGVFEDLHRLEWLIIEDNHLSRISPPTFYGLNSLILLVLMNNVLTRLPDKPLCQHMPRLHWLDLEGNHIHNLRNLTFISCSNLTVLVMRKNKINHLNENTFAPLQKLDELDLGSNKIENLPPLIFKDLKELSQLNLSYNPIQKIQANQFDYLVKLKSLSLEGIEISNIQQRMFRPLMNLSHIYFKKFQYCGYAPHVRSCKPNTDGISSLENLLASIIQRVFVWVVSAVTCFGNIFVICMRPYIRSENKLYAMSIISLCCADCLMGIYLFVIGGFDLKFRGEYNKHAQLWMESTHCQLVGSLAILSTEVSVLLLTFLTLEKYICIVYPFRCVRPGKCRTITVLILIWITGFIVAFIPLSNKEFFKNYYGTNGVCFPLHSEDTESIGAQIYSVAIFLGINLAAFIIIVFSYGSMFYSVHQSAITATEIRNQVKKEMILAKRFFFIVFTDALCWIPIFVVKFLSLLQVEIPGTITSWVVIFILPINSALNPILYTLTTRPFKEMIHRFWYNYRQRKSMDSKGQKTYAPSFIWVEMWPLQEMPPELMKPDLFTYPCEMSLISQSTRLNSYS
Experiment: qHTS Assay for Agonists of the Relaxin Receptor RXFP1: RXFP1 Hit Validation; further: nearly all actives have a fitted effect of over 65% in size;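 on activation: cAMP rise lowers the TR-FRET signal in lysed cells with PDE4 inhibitor present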
Details: HEK293T-RXFP1 cAMP TR-FRET, 30 min; series mostly up to 115 µM
From the text: NIH Chemical Genomics Center [NCGC] NIH Molecular Libraries Probe Production Centers Network [MLPCN] MLPCN Grant: R03 MH085705-01A1 Assay Submitter (PI): Alexander Agoulnik NCGC Assay Overview: The relaxin hormone is involved in the variety of biological functions in normal tissues and diseases. The role of relaxin is well-established in female reproduction and parturition, mammary gland and endometrial development, maintenance of myometrial quiescence during pregnancy. Relaxin signaling through its G protein-coupled receptor (GPCR) RXFP1 results in ECM remodeling through regulation of collagen deposition, cell invasiveness, proliferation and overall tissue homeostasis. […] Recombinant human relaxin (rhRlx) is currently being tested in clinical trials as a protective agent in congestive heart failure, in treating severe preeclampsia, and as an anti-fibrotic agent in systemic sclerosis. Upon relaxin binding RXFP1 activation leads to the activation of adenylate cyclase (AC) via Gs. cAMP will activate PKA, which phosphorylates many signaling proteins. Thus, detection of cAMP increase is an easy and reliable indication of relaxin receptor activation. To screen for agonists of the relaxin receptor, a HEK293T cell line stably transfected with RXFP1 was used. RXFP1 activation was assayed by changes in cAMP levels as detected with a time-resolved fluorescence energy transfer (TR-FRET) cAMP detection kit.
NCGC Assay Protocol Summary: This is a cell-based assay for cAMP second messenger response to screen for agonists of the RXFP1 receptor. The assay was conducted in the presence of a PDE4 inhibitor (Ro 20174). The cells were lysed and the cAMP levels were measured with a TR-FRET cAMP kit. Presence of cAMP in the cell lysate disrupts binding between the cryptate-labeled anti-cAMP and d2-labeled cAMP pair, leading to a decrease in the TR-FRET signal. Data were normalized to the controls for basal activity (buffer only) and 100% activity (29 nM porcine relaxin). The EC50 values were determined from concentration-response data modeled with the standard Hill equation 1536-well assay protocol for the HEK293 RXFP1 cAMP assay: (1) Add 3 ul HEK293 RXFP1 cell culture. 2000 cells/well in DMEM/F12, 10% FBS, 1x Pen/Strep (dispensed offline with MultiDrop Combi). (2) Incubate 16-24 hr at 37C, 5% CO2. (3) Add 1 ul 400uM Ro20174 in DPBS, 0.05% BSA, 0.005% Tween 20. (3) Add 23 nl compounds in DMSO solution. Final concentration was 0.5 - 58 uM. (4) Incubate 30 min at 37C, 5% CO2. (5) Add 1 ul cAMP-d2 in lysis buffer (HTRF cAMP HiRange kit, CisBio). (6) Add 1 ul anti-cAMP antibody-cryptate in lysis buffer (HTRF cAMP HiRange kit, CisBio). (7) Incubate 30 min at room temperature. […] Keywords: relaxin, RXFP1, RXFP2, G-protein coupled receptor, cAMP, agonist, high throughput screening, MLSMR, MLSCN, NIH Roadmap, qHTS and NCGC
Potency means the concentration at half of the fitted maximal effect.

SMILES | Potency
CC1CCCCN1C(=O)c1ccccc1NC(=O)c1ccco1 (stereo not given) | inactive
COc1cc(Cl)c(C)cc1NC(=O)c1ccc2c(c1)OCO2 | inactive
CCCc1nc(SCC(=O)NCC2CCCO2)c2c(=O)n(C)c(=O)n(C)c2n1 (stereo not given) | inactive
Cc1cc2nc3ccc(=[N+](C)C)cc-3sc2cc1N | inactive
CCN(CC)C(=O)c1cc(Cl)ccc1NC(=O)c1ccco1 | inactive
O=[N+]([O-])c1cc2c(c(CSc3nnc4ccccn34)c1)OCOC2 | 30.9 µM (active)
Cc1cc2c(SCC(=O)NCC3CCCO3)ncnc2s1 (stereo not given) | inactive
Cc1cc(C)n(C(=O)CCCn2cc([N+](=O)[O-])cn2)n1 | inactive
COc1ccc(CN2C(=O)c3cccnc3C2=O)cc1S(=O)(=O)NC1CCCCC1 | 38.9 µM (active)
COc1ccc(/C=C2/SC(=O)N(CCC(=O)Nc3ccc(C)cc3)C2=O)cc1OC | inactive
COC(=O)[C@@H]1C[C@@]2(O)[C@H](O)[C@H](O)[C@H](O)C[C@H]2N1Cc1cc(F)ccc1F | inactive
Cc1ccc2cc(CN(C(=O)c3cccs3)c3ccccc3)c(=O)[nH]c2c1 | inactive
c1ccc(COn2nnc3ccccc32)c(COn2nnc3ccccc32)c1 | inactive
O=C(O)CCNc1ccc(NCCC(=O)O)c2c1C(=O)c1ccccc1C2=O | inactive
O=C(Nc1ccccc1C(=O)N1CCN(c2ccccc2)CC1)c1ccco1 | inactive
NC(=O)c1ccccc1NC(=O)CC12CC3CC(CC(C3)C1)C2 | inactive
O=S(=O)(c1cccc(-c2cn3cccnc3n2)c1)N1CCOCC1 | 27.5 µM (active)
O=C(Nc1ccccc1C(=O)NCc1ccco1)c1ccco1 | inactive
Cc1cc(C)nc(NS(=O)(=O)c2ccc(N3C(=O)c4ccccc4C3=O)cc2)n1 | 29.8 µM (active)
CN(C)c1ccc(C(=S)N2CCN(S(=O)(=O)c3ccccc3)CC2)cc1 | inactive

SMILES | Potency
O=C(O)c1cccc(CSc2nnc(Cc3ccccc3)o2)c1 | inactive
O=C(Nc1ccccc1C(=O)Nc1ccc(F)cc1)c1ccco1 | inactive
O=C1CN(c2nc3ccccc3n3cnnc23)CC(=O)N1CCc1ccccc1 | inactive
c1ccc(-c2nnc(-c3ccccn3)c(-c3ccccn3)n2)nc1 | inactive
CC[n+]1ccc(/C=C/c2ccc(N(C)C)cc2)c2ccccc21 | inactive
CCOC(=O)c1sc(NC(=O)CCc2ccc(OC)cc2)nc1C | 15.4 µM (active)
COC(=O)c1c(N2C(=O)CC(Sc3ncccc3C(=O)O)C2=O)sc(C)c1C (stereo not given) | inactive
Cn1c2c(c(=O)n3ncnc13)CCCC2 | inactive
Cc1cccc2cc(C#N)c(SCC(=O)NCc3cccs3)nc12 | 17.3 µM (active)
CC(=O)C1C(c2ccccc2)c2c(noc2C)CC1(C)O (stereo not given) | inactive
O=C(Nc1ccccc1C(=O)N1CCOCC1)c1ccco1 | inactive
C=CCNc1ncnc2c1ncn2C1OC(CO)C(O)C1O (stereo not given) | inactive
CCN(CC)S(=O)(=O)c1ccc(N2CCOCC2)c(NC(=O)c2cc([N+](=O)[O-])ccc2Cl)c1 | inactive
N#C/C(=C/c1ccc(OCc2ccccc2)cc1)C(=O)NC1CCCCC1 | inactive
COc1cccc(CNC(=O)c2ccc(CS(=O)Cc3ccc(C)cc3)o2)c1 (stereo not given) | inactive
O=C(Nc1ccccc1C(=O)NC1CCCCC1)c1ccco1 | inactive
O=C(Nc1ccccc1C(=O)NCCN1CCOCC1)c1ccco1 | inactive
CCc1nnc(NC(=O)CSc2nc(C)nc3c2c(=O)n(C)c(=O)n3C)s1 | 17.3 µM (active)
Cc1ccc(CN(C)C(=O)c2ccc3c(c2)NC(=O)CS3)o1 | inactive
CC(C)n1c(CN2CCN(C(=O)c3ccco3)CC2)nc2c1c(=O)n(C)c(=O)n2C | inactive
